# Reference: PubChem BioAssay (NCATS)
# Results filed as inconclusive are left out. Where a call stands in place of a potency, no number is given. Activity calls are given as the source filed them. Unless noted, calls come from the whole dose curve; as a rule, active = well fitted curve in the direction sought with a large enough effect; inconclusive = small, poorly fitted or top-dose-only effect, or another doubt; inactive = no such curve, though single readings can be large; an effect the other way counts as inactive or inconclusive.
# Assays:
# [1] = Cytotoxicity counterscreen for NFkB agonists and antagonists (AID 624476); note: potency is the fitted concentration of half-maximal effect
# [2] = qHTS Assay for Identification of Small Molecule Agonists for NFkB Signaling Pathway. (AID 624478);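 note: compounds tested together with TNF alpha at its EC50 of 10 pM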
# Outline: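 Cells carrying an NFkB response element-driven beta-lactamase gene are co-treated with compound and 10 pM TNF alpha for 5 h, and reporter activity is then read as 460 and 530 nm fluorescence.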
# [3] = qHTS Assay for Identification of Small Molecule Antagonists for NFkB Signaling Pathway. (AID 624479; calls by dose curve;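 note: pathway stimulated with TNF alpha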; note: potency is the fitted concentration of half-maximal effect)
# [4] = Cell Proliferation Assay against the TMD8 Cell Line (AID 651645); conditions: TMD8 DLBCL cell line proliferation/viability; at 46.1 µM (top of the series);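 note: cells exposed to compound for 48 h before reading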
# Outline: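 Cell viability of the ABC DLBCL line TMD8 is measured by CellTiter-Glo luminescence following a 48-hour incubation with compound. Percent activity uses DMSO as 100% and 9.2 uM bortezomib (final) as 0%.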
# [5] = Cell Proliferation Assay against the HBL1 Cell Line (AID 651646); conditions: HBL1 DLBCL cells; at 46.1 µM (top of the series);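 note: cells exposed to compound for 48 h before reading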
# Outline: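 Luminescent ATP read-out (CellTiter-Glo) after 48 h compound exposure of HBL1 cells at 37 °C; percent activity was scaled between DMSO as 100% and 9.2 uM bortezomib (final) as 0%.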
# [6] = Cell Proliferation Assay against the TMD8 Cell Line (Caspase readout at 8 hrs) (AID 651713)
# Outline: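 Percent activity derived from Caspase-Glo signal, DMSO set to 0% and bortezomib (9.2 uM final) to 100%. TMD8 cells were exposed to compound for 8 h in RPMI with 5% FBS.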
# [7] = S16 Schwann cell viability assay (CellTiter-Glo assay) (AID 624031);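 note: native untransfected S16 rat Schwann cells; cellular ATP luminescence as a viability measure; nearly all actives have a fitted effect of over 70% in size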
# Outline: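 Rat S16 Schwann cells without reporter constructs received compound or DMSO for 24 h at 37 °C under 5% CO2. Cellular ATP was then quantified by CellTiter-Glo luminescence, with vehicle wells defined as 0% activity and cell-free wells as reference.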
# [8] = S16 Schwann cell PMP22 intronic element firefly luciferase assay (AID 624032); note: nearly all actives have a fitted effect of over 30% in size; note: potency is the fitted concentration of half-maximal effect
# Outline: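 Luciferase reporter of PMP22 intronic-element expression in stably transfected S16 rat Schwann cells, read by ONE-Glo luminescence after 24 h compound exposure at 37 C. Activity scaled between DMSO (0%) and positive-control PTC124; concentration-effect curves quality-classified.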
# [9] = S16 Schwann cell PMP22 intronic element beta-lactamase assay (AID 624044; calls by dose curve; note: nearly all actives have a fitted effect of over 15% in size; note: potency is the fitted concentration of half-maximal effect)
# Outline: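 Rat S16 Schwann cells with beta-Lac driven by a PMP22 intronic element, compound-treated 24 h at 37 °C. LiveBLAzer FRET B/G read: 460 nm normalized to potassium clavulanate vs DMSO; 535 nm FRET as viability; concentration-effect curves classified.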
# [10] = Cell Proliferation Assay against the TMD8 Cell Line (Caspase readout at 16 hrs) (AID 651712); note: potency is the fitted concentration of half-maximal effect
# Outline: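 Apoptotic response of TMD8 cells was judged from caspase 3/7 activation following a 16 hour compound incubation at 37 °C. Luminescent signal was converted to percent activity, with DMSO set as 0% and 9.2 uM final bortezomib as 100%.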
# [11] = target: Glutaminase kidney isoform, mitochondrial (Homo sapiens) (UniProt O94925); experiment: qHTS for Inhibitors of Glutaminase (GLS): LOPAC Validation (AID 624146);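 note: glutamate product detected by oxidase and peroxidase coupled Amplex red fluorescence gain; nearly all actives have a fitted effect of over 60% in size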
# Outline: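 Two-point fluorescence kinetic (t0, 30 min RT) for hKGA; glutamate detected via glutamate oxidase–HRP–Amplex Red. Substrate: 1 mM L-glutamine solution; buffer 45 mM KH2PO4, pH 8.2.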
# [12] = qHTS of Trypanosoma Brucei Inhibitors: LOPAC Validation (AID 624147)
# Outline: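 ADP (130 uM final) triggers the TbPYK reaction after compound addition; incubation is 45 min at room temperature. Kinase-Glo Plus is then added and luminescence imaged. Normalized data are fitted to concentration-effect curves.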
# [13] = target: Glucagon-like peptide 1 receptor (Homo sapiens) (UniProt P43220); experiment: qHTS of GLP-1 Receptor Agonists: LOPAC Validation (AID 624148);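 note: luminescence from a luciferase reporter switched on by cAMP; higher luminescence signal means agonism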
# Outline: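 Agonism scored as increased luciferase luminescence driven by cAMP in HEK293 clones carrying GLP-1R. Cells settled 12 hours, received compound for 4-6 hr at 37 deg C, 5% CO2, and were read after 12 min detection reagent at RT.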
# [14] = qHTS of Nrf2 Activators: LOPAC Validation (AID 624149)
# Outline: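 ARE reporter activation measured in AREc32 firefly luciferase cells after 24 hr compound exposure; Steady-Glo luminescence.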
# [15] = HTS Assay for Allosteric Antagonists of the Human D2 Dopamine Receptor: Hit Validation in HTRF (AID 624455);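 note: stable D1 dopamine receptor cell line scored for blocking the D1 response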
# Outline: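 Signal from an HTRF read-out in D1-expressing stable cells gave hit activity as inhibition of the D1 response.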
# Glucagon-like peptide 1 receptor (Homo sapiens), sequence (P43220 whole entry, looked up): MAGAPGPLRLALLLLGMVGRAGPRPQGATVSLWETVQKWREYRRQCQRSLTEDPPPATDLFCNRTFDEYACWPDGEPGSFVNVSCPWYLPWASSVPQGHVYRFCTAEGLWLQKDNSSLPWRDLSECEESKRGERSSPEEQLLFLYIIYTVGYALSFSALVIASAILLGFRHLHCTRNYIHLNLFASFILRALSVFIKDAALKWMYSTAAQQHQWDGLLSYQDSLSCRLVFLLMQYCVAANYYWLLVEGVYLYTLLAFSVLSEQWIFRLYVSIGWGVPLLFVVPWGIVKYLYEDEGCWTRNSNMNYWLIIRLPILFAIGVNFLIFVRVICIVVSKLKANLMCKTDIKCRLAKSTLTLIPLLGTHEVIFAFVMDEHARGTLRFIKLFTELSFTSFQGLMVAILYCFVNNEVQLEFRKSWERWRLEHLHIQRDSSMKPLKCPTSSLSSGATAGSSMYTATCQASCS
# Glutaminase kidney isoform, mitochondrial (Homo sapiens), sequence (O94925 whole entry, looked up, canonical isoform): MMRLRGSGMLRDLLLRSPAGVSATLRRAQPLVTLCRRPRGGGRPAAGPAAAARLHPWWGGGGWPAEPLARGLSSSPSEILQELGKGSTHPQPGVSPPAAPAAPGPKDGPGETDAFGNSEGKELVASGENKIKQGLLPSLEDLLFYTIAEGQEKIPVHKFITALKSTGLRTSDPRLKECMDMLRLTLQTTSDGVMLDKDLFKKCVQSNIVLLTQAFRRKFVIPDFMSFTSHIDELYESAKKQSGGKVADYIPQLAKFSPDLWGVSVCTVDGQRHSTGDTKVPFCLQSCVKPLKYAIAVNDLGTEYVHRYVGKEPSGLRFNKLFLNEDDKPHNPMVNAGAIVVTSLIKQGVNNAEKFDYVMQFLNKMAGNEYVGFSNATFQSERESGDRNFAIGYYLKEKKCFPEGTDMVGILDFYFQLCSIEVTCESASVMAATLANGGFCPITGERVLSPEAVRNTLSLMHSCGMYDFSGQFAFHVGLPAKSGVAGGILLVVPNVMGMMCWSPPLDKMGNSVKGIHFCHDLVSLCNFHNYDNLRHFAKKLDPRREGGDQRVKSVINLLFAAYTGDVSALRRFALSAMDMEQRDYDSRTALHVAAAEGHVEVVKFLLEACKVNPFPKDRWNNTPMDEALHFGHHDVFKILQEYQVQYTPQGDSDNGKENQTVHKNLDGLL
structure (smiles),measurement,setting,value
CC(C)C[C@@H](C(=O)N[C@H](C(=O)OC1CCCC1)c1ccccc1)[C@H](O)C(=O)NO,Potency,[1],inactive
same,outcome,[2],inactive
same,Potency,[3],inactive
same,viability (% of control),[4],4.45%
same,"viability, percent of control",[5],6.68%
same,Potency,[6],inactive
Clc1ccc(COC(Cn2ccnc2)c2ccc(Cl)cc2Cl)c(Cl)c1 (configuration not stated),outcome,[7],inactive
same,Potency,[8],8.7 µM (active)
same,Potency,[9],inactive
COc1cc2c(cc1OC)CC(=O)N(CCCN(C)C[C@H]1Cc3cc(OC)c(OC)cc31)CC2,outcome,[7],inactive
same,Potency,[8],inactive
same,Potency,[1],inactive
same,outcome,[2],inactive
same,Potency,[3],inactive
same,"viability, percent of control",[5],122%
same,Potency,[10],inactive
same,Potency,[6],inactive
NCC1CCC(C(=O)O)CC1 (configuration not stated),outcome,[7],inactive
same,Potency,[8],inactive
same,Potency,[9],inactive
C[C@H]1O[C@@H](n2cc(F)c(=O)[nH]c2=O)[C@H](O)[C@H]1O,outcome,[11],inactive
same,outcome,[12],inactive
same,outcome,[13],inactive
same,outcome,[14],inactive
same,outcome,[15],inactive
CS(=O)(=O)c1ccc(C2=C(c3ccccc3)C(=O)OC2)cc1,outcome,[7],inactive
same,Potency,[8],inactive
same,Potency,[9],inactive
Cc1cc2nc3c(=O)[nH]c(=O)nc-3n(CC(O)C(O)C(O)CO)c2cc1C (configuration not stated),outcome,[7],inactive
same,Potency,[9],inactive
CC(C)CN(C[C@@H](O)[C@H](Cc1ccccc1)NC(=O)O[C@H]1CO[C@H]2OCC[C@H]21)S(=O)(=O)c1ccc(N)cc1,outcome,[7],inactive
same,Potency,[8],inactive
C=CCc1cccc(C=NNC(=O)CN2CCN(Cc3ccccc3)CC2)c1O,outcome,[11],inactive
same,outcome,[12],inactive
same,outcome,[13],inactive
same,outcome,[14],inactive
same,outcome,[15],inactive
CC(C)Oc1cc(Nc2nc(N[C@@H](C)c3ccc(F)cn3)ncc2Cl)[nH]n1,Potency,[1],2.96 µM (active)
same,outcome,[2],inactive
same,Potency,[3],14.9 µM (active)
same,viability (% of control),[4],0.843%
same,"viability, percent of control",[5],13.4%
same,Potency,[10],inactive
N#Cc1c(N(CC(=O)O)CC(=O)O)sc(C(=O)O)c1CC(=O)O,outcome,[7],inactive
same,Potency,[8],inactive
same,Potency,[9],inactive
Cc1nn(Cc2ccccc2Cl)c(C)c1CN(C)CC(O)COc1ccc(Cl)cc1 (configuration not stated),Potency,[1],inactive
same,outcome,[2],inactive
same,Potency,[3],inactive
same,viability (% of control),[4],9.51%
same,"viability, percent of control",[5],2.62%
same,Potency,[6],inactive
CN1C(=O)C(Cc2c[nH]c3ccccc23)NC1=S (configuration not stated),Potency,[1],inactive
same,outcome,[2],inactive
same,Potency,[3],inactive
same,"viability, percent of control",[5],98.6%
same,Potency,[10],inactive
same,Potency,[6],inactive
O=C1CN2Cc3c(ccc(Cl)c3Cl)N=C2N1,Potency,[1],inactive
same,outcome,[2],inactive
same,Potency,[3],inactive
O=C(O)c1nc(=O)[nH]c(=O)[nH]1,outcome,[7],inactive
same,Potency,[8],16.1 µM (active)
same,Potency,[9],inactive
Fc1ccc(C(c2ccc(F)cc2)N2CCN(CC=Cc3ccccc3)CC2)cc1,Potency,[9],inactive
COc1c(C)c2c(c(O)c1CC=C(C)CCC(=O)OCCN1CCOCC1)C(=O)OC2,Potency,[8],5.1 µM (active)
same,Potency,[9],2.82 µM (active)
CCNC(=O)c1noc(-c2cc(C(C)C)c(O)cc2O)c1-c1ccc(CN2CCOCC2)cc1,Potency,[1],inactive
same,outcome,[2],inactive
same,Potency,[3],0.0009 µM (active)
same,"viability, percent of control",[5],47.2%
COc1cccc(OC)c1-c1cc(C(=O)NC2(C(=O)O)C3CC4CC(C3)CC2C4)nn1-c1ccnc2cc(Cl)ccc12 (configuration not stated),Potency,[1],14.8 µM (active)
same,outcome,[2],inactive
same,Potency,[3],16.8 µM (active)
same,"viability, percent of control",[5],3.08%
same,Potency,[10],23.5 µM (active)
C[C@@H](O[C@H]1OCCN(Cc2n[nH]c(=O)[nH]2)[C@@H]1c1ccc(F)cc1)c1cc(C(F)(F)F)cc(C(F)(F)F)c1,Potency,[1],29.6 µM (active)
same,outcome,[2],inactive
same,Potency,[3],23.7 µM (active)
Cc1csc(-c2nnc(Nc3ccc(Oc4ncccc4-c4ccnc(N)n4)cc3)c3ccccc23)c1,Potency,[1],inactive
same,outcome,[2],inactive
same,Potency,[3],1.06 µM (active)
same,"viability, percent of control",[5],63.2%
same,Potency,[10],23.5 µM (active)
Nc1ccc(-c2ccc3ncc4ccc(=O)n(-c5cccc(C(F)(F)F)c5)c4c3c2)cn1,Potency,[1],0.833 µM (active)
same,outcome,[2],inactive
same,Potency,[3],4.73 µM (active)
same,"viability, percent of control",[5],8.06%
same,Potency,[10],0.118 µM (active)
CN1CC(=O)N2C(Cc3c([nH]c4ccccc34)[C@H]2c2ccc3c(c2)OCO3)C1=O (some centres not stated),outcome,[7],inactive
same,Potency,[9],inactive
C=C1c2cccc(O)c2C(O)=C2C(=O)[C@@]3(O)C(O)=C(C(N)=O)C(=O)[C@@H](N(C)C)[C@@H]3[C@@H](O)[C@H]12,Potency,[8],inactive
same,Potency,[9],inactive
CN(C)CCCNC(=O)c1ccc(-c2cc(O)c3ncccc3c2)cc1,outcome,[2],inactive
same,Potency,[3],inactive
same,"viability, percent of control",[5],31%
OCCn1cc(-c2ccc3c(c2)CCC3=NO)c(-c2ccncc2)n1,Potency,[1],inactive
same,outcome,[2],inactive
same,Potency,[3],inactive
same,"viability, percent of control",[5],133%
same,Potency,[10],inactive
same,Potency,[6],inactive
CC(=O)Nc1cccc(-n2c(=O)n(C3CC3)c(=O)c3c(Nc4ccc(I)cc4F)n(C)c(=O)c(C)c32)c1,outcome,[2],inactive
same,"viability, percent of control",[5],6.64%
CCCCc1ccc(NS(=O)(=O)c2ccc(C)c(C(=O)N3CCN(c4cccc(C)c4C)CC3)c2)cc1,Potency,[1],20.9 µM (active)
same,Potency,[3],16.8 µM (active)
same,"viability, percent of control",[5],6.19%
same,Potency,[10],20.9 µM (active)
CCOC(=O)[C@@H](N)CCC(=O)N[C@@H](CSCc1ccccc1)C(=O)N[C@@H](C(=O)OCC)c1ccccc1,Potency,[1],inactive
same,viability (% of control),[4],62.4%
same,"viability, percent of control",[5],89.4%
O=C(O)Cc1cccc(OCCCN(Cc2cccc(C(F)(F)F)c2Cl)CC(c2ccccc2)c2ccccc2)c1,Potency,[1],26.4 µM (active)
same,"viability, percent of control",[5],12.9%
O=C(Nc1ccc(OC(F)(F)F)cc1)c1sccc1NCc1ccnc2ccccc12,Potency,[1],33.2 µM (active)
same,outcome,[2],inactive
same,"viability, percent of control",[5],26%
same,Potency,[10],inactive
